Bioassay records as filed in PubChem.
HCMV antiviral – human cytomegalovirus inhibition; HFF cells, HCMV-luciferase reporter, 72 h; active compounds read low; AID 1259415; 4.5% of 410,000 active; activity change, negative = inhibition, % at 57.5 µM; in the data active means activity change below about -60%; inconclusive means no clear call, values can overlap the other calls; inactive means above about -39%
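HFF cells seeded 16 h at 37C, treated with compounds, infected with luciferase-reporter HCMV at MOI 1 PFU/cell; luciferase read at 72 h post infection, normalized to buffer-only and Salinomycin controls.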
HCV inhibitor – blocks hepatitis C virus; Potency, µM (highest dose often 41.8 µM), inactives show at the top dose activity change, negative = inhibition, actives largely listed as inhibitors; 3.4% of 340,000 active; Huh7.5.1 HCVcc-Cre infection, luciferase reporter, 44 h; further: potency means the concentration at half of the fitted maximal effect
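Antiviral activity was scored by luciferase reporter output from cells infected with HCVcc-Cre (~0.5 moi) in presence of compound, 44 h infection period, cells seeded 1,000/well 4 h prior.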
Pf growth 48h – inhibits P. falciparum growth in the first generation, 48 h; Potency, µM (doses to about 28.7 µM), inactives show at the highest dose activity change, negative = inhibition, hits mostly inhibitors; P. falciparum luciferase growth in erythrocytes, 48 h; 5.9% of 310,000 active; further: potency means the concentration at half of the fitted maximal effect
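Here the parasites carry a stable luciferase gene and grow inside erythrocytes in Albumax-based RPMI medium with compound for one erythrocytic cycle. Activity is scored as loss of luminescent signal.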
Pf growth 96h – inhibits malaria parasite growth, 96 h. P. falciparum luciferase reporter growth, 96 h. Potency, µM (doses to about 28.7 µM), inactives show at the highest dose activity change, negative = inhibition, hits mostly inhibitors. 6.9% of 320,000 active. AID 504834; further: potency means the concentration at half of the fitted maximal effect
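Readout is luminescence from an integrated firefly luciferase in P. falciparum. Red cells, 2% hematocrit and 0.05% parasitemia final, were cultured with compound through two parasite generations (96 hours) at 37 C, 5% CO2.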
* hit, by the source's call; u = inconclusive; x = no result shown. Shown are actives, neighbours in structure and some others; about 13% of the full set was active somewhere. Unless noted, the call rests on the fitted dose curve; in most records, active means well fitted inhibition curve with a large enough effect; inconclusive means small, poorly fitted or top-dose-only effect, or another doubt; inactive means no such curve, though single readings can be large or run the other way. On the % scale 0 is the no-effect control and ±100 the full control effect.

SMILES	HCMV antiviral	HCV inhibitor	Pf growth 48h	Pf growth 96h
CCOc1ccc(-c2c(C)nn3c(C)c(C(=O)NCCc4ccc(C)cc4)cnc23)cc1OCC	-10	x	x	x
Cc1c(C(=O)O)oc2c1C(O)CC(C)(C)C2 (configuration not stated)	9	16%	-11%	-6%
CCc1nnc2c(N3CCN(c4cccc(C(F)(F)F)c4)CC3)nc3ccccc3n12	0	x	x	x
O=S(=O)(c1ccc(OCC(O)CN2CCC(Cc3ccccc3)CC2)cc1)N1CCOCC1 (configuration not stated)	-40	u	12µM*	u
Clc1ccc(N2CCN(c3ncnc4c3nc3n4CCCC3)CC2)cc1	-69*	x	x	x
Cc1nc(SCC(=O)Nc2cc(S(=O)(=O)N3CCOCC3)ccc2Cl)nc(C)c1C	-19	-28%	u	15µM*
COc1ccc2oc(=O)c(C(=O)NCCc3c(C)[nH]c4c(C)cccc34)cc2c1	-3	x	x	x
COc1cccc(CN(C(=O)c2cccc(C)c2)C2CCS(=O)(=O)C2)c1 (configuration not stated)	3	x	x	x
N#Cc1ccccc1Cn1c(SCC(=O)Nc2ccc(F)cc2)nc2ccccc21	-11	x	x	x
Cc1ccc(-c2nc3cc(NC(=O)C(C)C)ccc3o2)cc1	41	u	44%	15%
O=S1(=O)N[C@@H](Cc2ccccc2)COc2cccc(N3CCC[C@H]3CO)c21	-18	x	x	x
Cc1ccc(C)c(N2CCN(c3ncccc3[N+](=O)[O-])CC2)c1	-16	11µM*	u	u
O=C1C=C(Nc2ccc(O)cc2)C(=O)c2ccccc21	0	u	98%	-104%
CC(C)Oc1ccc(Br)cc1C(=O)N/N=C/c1c[nH]c2ccccc12	-29	10µM*	u	-25%
C=CCOc1ccc2c(c1)C(=NO)c1cc(OCC=C)ccc1-2	-19	u	x	u
CCc1cccc(NC(=O)CN2c3ccccc3S(=O)(=O)c3ccccc32)c1	32	x	x	x
Cc1ccc(-c2[nH]c3ccccc3c2SCCNC(=O)c2ccc(S(=O)(=O)N3CCOCC3)cc2)cc1	-19	u	u	8.3µM*
COCCNC(=O)c1cnn2c1NC(c1ccco1)CC2C(F)(F)F (configuration not stated)	-25	10%	11%	6%
COCCNc1cc(C)nc2cc(-c3ccc(C)cc3)nn12	-10	u	24%	5%
CN1CCC(N(C)S(=O)(=O)c2ccc(NC(=O)c3ccc(S(=O)(=O)N(C)C)cc3)cc2)CC1	-24	u	x	x
Fc1ccc(NC(=S)NC2CC3CCCC(C2)N3Cc2cccs2)cc1 (configuration not stated)	-11	2%	u	2%
CS(=O)(=O)c1ccc(C(=O)Nc2ccc(-c3nc4ccccc4[nH]3)cc2)cc1	-2	-2%	1.9µM*	-26%
Cc1ccc(Nc2nc(C(=O)N3CCC(C(=O)NCc4ccccc4)CC3)cs2)cc1	19	u	u	u
CCc1ccc(NC(=O)c2ccc(F)c(S(=O)(=O)N(C)C3CCCCC3)c2)cc1	-98*	x	x	x
Cc1cc(C)c2oc(C(=O)N(Cc3ccccc3)c3ccccn3)cc(=O)c2c1	-18	-16%	12µM*	u
SMILES	HCMV antiviral	HCV inhibitor	Pf growth 48h	Pf growth 96h
O=C(/C=C/c1cccc([N+](=O)[O-])c1)c1cccs1	-90*	u	-1%	u
O=C(CNC(=O)c1ccccc1)NCCCSc1ccccc1	29	1%	x	x
COc1ccc(NC(=O)c2ccco2)cc1NC(=O)COc1cc(C)ccc1C(C)C	-79*	x	x	x
O=C(CCC(=O)N1CCSc2ccccc21)NCc1ccc(Cl)cc1	-21	0%	u	85%
COc1ccc2c(C)cc(N3CCOCC3)nc2c1	17	25µM*	55%	94%
O=C(c1ccc(Br)cc1)N(C1=NCCCCS1)c1ccccc1	-63*	8%	-15%	-10%
NC(=S)N/N=C/c1ccccc1O	-22	1%	0.33µM*	1µM*
NS(=O)(=O)c1ccc(N2CCN(CCOc3ccc(Cl)cc3)CC2)nc1	-84*	u	-9%	-18%
Cc1cccc(Cn2c(SCc3ccc(C(=O)NCCc4ccccc4)cc3)nc3cccnc32)c1	3	x	x	x
